This is a sample that favours compounds with a hit; in the whole collection about 22% have one here.
LmPK inhibitor – LmPK (Leishmania mexicana) enzyme inhibition. Q27686. purified LmPK, Kinase-Glo ATP luminescence, 1 h. Potency, µM (doses to about 57.5 µM), without a hit: at the top dose activity change, negative = inhibition, actives largely listed as inhibitors. 0.37% of 290,000 active. AID 1721; further: potency means the concentration at half of the fitted maximal effect; on the % scale 0 is the no-effect control and ±100 the full control effect
Target sequence (Q27686 whole entry, looked up): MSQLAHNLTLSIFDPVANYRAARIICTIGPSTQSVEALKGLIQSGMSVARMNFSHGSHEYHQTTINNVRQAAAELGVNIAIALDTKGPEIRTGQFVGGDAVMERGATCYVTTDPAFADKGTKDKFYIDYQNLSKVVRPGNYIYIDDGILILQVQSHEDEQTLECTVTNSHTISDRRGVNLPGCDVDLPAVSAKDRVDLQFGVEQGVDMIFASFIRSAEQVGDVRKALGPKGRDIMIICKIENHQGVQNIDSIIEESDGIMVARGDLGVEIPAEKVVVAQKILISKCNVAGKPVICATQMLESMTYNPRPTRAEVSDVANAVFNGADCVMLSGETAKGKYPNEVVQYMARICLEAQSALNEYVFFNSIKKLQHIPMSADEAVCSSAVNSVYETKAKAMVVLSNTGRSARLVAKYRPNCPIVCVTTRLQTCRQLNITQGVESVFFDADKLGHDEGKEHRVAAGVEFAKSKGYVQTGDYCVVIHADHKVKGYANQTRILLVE
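qHTS format; LmPK 0.1 nM; substrates PEP 0.5 mM and ADP 0.1 mM. One-hour room-temperature incubation, then coupled luciferase luminescence; 0.5 nM enzyme wells mark activation.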
Pf growth 96h – inhibits malaria parasite growth, 96 h. 6.9% of 320,000 active. Potency, µM (series often up to 28.7 µM), without a hit: at the top dose activity change, negative = inhibition, most hits filed as inhibitors. P. falciparum luciferase reporter growth, 96 h; further: potency means the concentration at half of the fitted maximal effect; on the % scale 0 is the no-effect control and ±100 the full control effect
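P. falciparum expressing integrated firefly luciferase, in erythrocytes at 2% hematocrit, 0.05% parasitemia, incubated with compounds 96 h at 37 C, 5% CO2. Growth inhibition read as loss of luminescence; two-generation exposure targets delayed-death apicoplast inhibitors.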
Cycloheximide cs – counter-screen hit for Shiga toxin inhibitors, cycloheximide; 12% of 300,000 active; max response, %; cell reporter, cycloheximide protein synthesis inhibition counterscreen; in the data active means max response mostly above about 13%, no sharp cut-off; inactive means mostly below about 14%; further: read at 38.3 µM for the half of the compounds with a filed dose; 0% is about no effect
Pf growth 48h – P. falciparum growth inhibition at 48 hours (one generation) | AID 504832 | Potency, µM (top dose mostly 28.7 µM), for the others: at the highest dose activity change, negative = inhibition, usual class: inhibitors | 5.9% of 310,000 active | P. falciparum luciferase growth in erythrocytes, 48 h; further: potency means the concentration at half of the fitted maximal effect; on the % scale 0 is the no-effect control and ±100 the full control effect
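Read-out is firefly luciferase luminescence from an integrated reporter in P. falciparum, so falling signal marks reduced parasite growth. Infected erythrocytes were at 2% hematocrit and 0.1% parasitemia (final) in Albumax-supplemented RPMI 1640.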
Shiga inhibitor – Shiga toxin inhibition; Vero cells, Shiga toxin protein synthesis inhibition reporter; inhibition, % at 38.7 µM; 9.2% of 290,000 active; AID 2315; in the data active means inhibition mostly above about 28%, no sharp cut-off; inactive means mostly below about 43%; further: 0% is about no effect
Numbers without * were called inactive; ? = inconclusive; . = no result given; ! = not active in a repeat. Unless noted, the call rests on the fitted dose curve; in most records, active means well fitted inhibition curve with a large enough effect; inconclusive means small, poorly fitted or top-dose-only effect, or another doubt; inactive means no such curve, though single readings can be large or run the other way.

SMILES	LmPK inhibitor	Pf growth 96h	Cycloheximide cs	Pf growth 48h	Shiga inhibitor
Brc1c(-c2ccccc2)nc2n1Cc1ccccc1-2	-12%	180%	52*	162%	141*
COc1cccc(NC(=O)CSc2ccccn2)c1	-3%	113%	62*	123%	70*
CC(C)Nc1nnc(Sc2ccc(Cl)cc2[N+](=O)[O-])s1	0%	?	-3	-3%	3
O=C(NC(=S)Nc1ccccc1[N+](=O)[O-])c1ccccc1Cl	0%	19%	48*	-29%	125*
Cc1cc(N/N=C/c2ccc(F)cc2)nc(-n2nc(C)cc2C)n1	-1%	1µM*	11	0.33µM*	13
Cc1ccc(S(=O)(=O)N2CCOCC2)cc1C(=O)O	-5%	.	-7	7%	-15
Oc1ccc(C2N=C(c3ccccc3)NC(c3ccccc3)=N2)cc1	12%	12µM*	9	-13%	-9
Cc1ccc(C(=O)NCc2nnc(SCC(=O)Nc3ccccc3)n2C)cc1	-1%	3%	9	32%	10
COc1ccc(C(c2nnnn2Cc2ccccc2)N2CCN(C(=O)c3ccco3)CC2)cc1OC (centres undefined)	-1%	3.7µM*	-1	?	-14
CC(C)OC(=O)c1ccc(NC(=O)Cn2c(-c3nonc3N)nc3ccccc32)cc1	2%	8.3µM*	-2	10µM*	-5
C/C(=N/Nc1nc(-c2ccc(Cl)cc2)cs1)c1cccs1	0%	.	14	?	47
CC(C)(C)c1ccc(NC(=O)Nc2ccc(OCC(=O)N3CCOCC3)cc2)cc1	5%	-38%	35*	212%	93*
O=C(Nc1cccc(Br)c1)c1ccc(CN2CCc3ccccc3C2)cc1	-2%	9.3µM*	17*	-9%	19
Cc1cc(C)n2c(Br)c(CN3CCCC(C)C3)nc2n1 (centres undefined)	-4%	22%	10	1%	7
COc1cc(-c2nc3cnccn3c2Nc2ccc(C(C)C)cc2)ccc1O	1%	.	29*	?	73*
CCCCNC(=S)N(CCN(C)C)Cc1cc2cc3c(cc2[nH]c1=O)OCCO3	-2%	?	-2	?	-18
O=C(/C=C/c1ccco1)NC(=S)Nc1ccccc1	5%	261%	42*	9%	.
CCOC(=O)C1=C(C)N=c2s/c(=C\c3ccc(OCC(=O)O)cc3)c(=O)n2C1c1ccc(Cl)cc1 (centres undefined)	-2%	1.5µM*	-2	9.3µM*	28
c1ccc(-c2ccc(-c3cnc4n3CCCCC4)cc2)cc1	13%	.	22*	?	58
Cc1occc1C(=O)N/N=C/c1ccccn1	?	31%	38*	?	75*
CCOC(=O)c1c(NC(=O)CN(C)C2CCN(C)CC2)sc(C(=O)Nc2ccccc2)c1C	1%	?	8	?	10
CCN(CC)S(=O)(=O)c1ccc(N2CCCCC2)c(NC(=O)C2=COCCO2)c1	.	1.5µM*	.	1.9µM*	.
CCc1ccccc1NC(=O)C1=CN2CCS(=O)(=O)N=C2C=C1	.	11%	.	44%	.
N#CCc1nc(-c2cc3ccccc3oc2=O)cs1	-4%	3%	41*	89%	51*
CCN(CC(=O)Nc1ccc(NC(C)=O)cc1)C(=O)CSCc1c(C)noc1C	.	32%	.	0%	.
SMILES	LmPK inhibitor	Pf growth 96h	Cycloheximide cs	Pf growth 48h	Shiga inhibitor
COc1ccccc1NC(=O)C(C)NC(c1ccccc1)c1ccccc1 (centres undefined)	-5%	8.3µM*	-3	13µM*	-5
CCc1c(C)sc(NC(=O)Cc2ccccc2C)c1C(=O)N1CCOCC1	-4%	29%	-3	45%	18
CCC(C)c1ccccc1NC(=O)COC(=O)C1=COCCO1 (centres undefined)	0%	24%	-2	-2%	-5
O=C(Nc1ccc(C(=O)Nc2ccccc2Cl)cc1)c1cccnc1	-5%	-11%	19*	-5%	29*
COc1cc(C2CC(=O)Nc3ccccc3S2)cc(OC)c1OC (centres undefined)	-1%	0%	-3	?	-20
CC(Cn1cncn1)NC(=O)c1cc(COc2cccc(C(F)(F)F)c2)on1 (centres undefined)	-3%	15%	18	-13%	23
COc1ccc(C(=O)NCCCN2CCN(CCCNC(=O)c3ccc(OC)c(OC)c3)CC2)cc1OC	.	-12%	.	15%	.
C[C@@H]1C(=O)O[C@H]2C[C@@]34[C@H]5C[C@@H](C(C)(C)C)[C@]36[C@@H](OC(=O)[C@@H]6O)O[C@@]4(C(=O)O5)[C@]21O	6%	26%	-6	19%	-7
CC1=C(C(=O)Nc2ccccc2C(=O)NCCCOC(C)C)SCCO1	-2%	4.1µM*	-1	0%	-11
O=C(CCCOc1ccccc1)Nc1nc2ccccc2[nH]1	2%	223%	34*	278%	68*
O=C(CN1CCC(NC(=O)c2ccco2)CC1)Nc1cccc2ccccc12	1%	10µM*	1	?	-2
c1ccc(CSCc2nc3ccccc3[nH]2)cc1	-7%	96%	62*	77%	74*
CCN(c1ccccc1C(=O)O)S(=O)(=O)c1ccc2[nH]c(=O)[nH]c2c1	-8%	9%	-5	14%	3
COc1ccccc1N1CCN(S(C)(=O)=O)CC1	9%	37%	12	.	12
NNC(=O)c1sccc1OCc1ccc(Cl)cc1Cl	-3%	?	9	260%	-17
CC(=O)Nc1ccccc1C(=O)C(=O)Nc1ccc(F)c(Cl)c1	0%	?	20*	3%	45
O=C(NCCC1=CCCCC1)C1CCC(CNc2c(N3CCCC3)c(=O)c2=O)CC1 (centres undefined)	1%	?	-3	?	-6
COc1ccc(-n2nnc3c(=O)n(CC(=O)Nc4cc(C)on4)cnc32)cc1OC	-2%	-2%	5	?	7
O=C(N/C(=C\c1ccco1)C(=O)N1CCCC1CO)c1ccccc1 (centres undefined)	0%	0%	-3	7%	-5
COc1cc(-c2nc3cccc(C)n3c2NCC2CCCO2)ccc1O (centres undefined)	-7%	?	11	?	2
CSc1ccccc1NC(=O)c1cc(-c2ccco2)on1	-1%	69%	18*	42%	55*
O=C(NC1CCSc2ccccc21)c1cccc([N+](=O)[O-])c1 (centres undefined)	-5%	2.3µM*	23	1.5µM*	48*
CS(=O)(=O)c1ccc2nc(NC(=O)CCNC(=O)c3ccc(Cl)cc3)sc2c1	.	4.1µM*	.	-40%	.
Cc1ccc(-n2c3c(c(=O)[nH]c2=O)C(NS(=O)(=O)c2ccc(C)cc2)(C(F)(F)F)C(=O)N3)cc1 (centres undefined)	0%	245%	-3	?	-11
Cc1cc(Br)c2[nH]cc(CCNC(=O)c3ccco3)c2c1	2%	?	-3	?	7

From PubChem BioAssay
